# Tests used:
# Test in all cases: PBM; 200 nM protein, PBS
# Conditions in all cases: dsDNA, one strand shown
# PRRX1 [1] = target: PRRX1 (Homo sapiens, UniProt P54821 80-166, F113S)
# PROP1 [2] = target: PROP1 (Homo sapiens, UniProt O75360 56-141)
# PROP1 [3] = target: PROP1 (Homo sapiens, UniProt O75360 56-141, R99H)
# PROP1 [4] = target: PROP1 (Homo sapiens, UniProt O75360 56-141, F88S)
# PRRX1 [5] = target: PRRX1 (Homo sapiens, UniProt P54821 80-166)
# MSX2 [6] = target: MSX2 (Homo sapiens, UniProt P35548 130-214, R199I)
# MSX2 (Homo sapiens, UniProt P35548 130-214, R199I), sequence (P35548 130-214 R199I): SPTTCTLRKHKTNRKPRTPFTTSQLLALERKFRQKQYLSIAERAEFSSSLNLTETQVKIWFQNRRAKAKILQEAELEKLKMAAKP
# MSX2 [7] = target: MSX2 (Homo sapiens, UniProt P35548 130-214)
# MSX2 (Homo sapiens, UniProt P35548 130-214), sequence (P35548 130-214): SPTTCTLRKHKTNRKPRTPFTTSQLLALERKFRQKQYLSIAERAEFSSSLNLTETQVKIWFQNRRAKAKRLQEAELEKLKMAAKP
# MSX2 [8] = target: MSX2 (Homo sapiens, UniProt P35548 130-214, F161Y)
# MSX2 (Homo sapiens, UniProt P35548 130-214, F161Y), sequence (P35548 130-214 F161Y): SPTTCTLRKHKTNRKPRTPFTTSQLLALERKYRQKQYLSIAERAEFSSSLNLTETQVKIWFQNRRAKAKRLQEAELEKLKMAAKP
# VAX1 [9] = target: VAX1 (Homo sapiens, UniProt Q5SQQ9 86-172)
# VAX1 (Homo sapiens, UniProt Q5SQQ9 86-172), sequence (Q5SQQ9 86-172): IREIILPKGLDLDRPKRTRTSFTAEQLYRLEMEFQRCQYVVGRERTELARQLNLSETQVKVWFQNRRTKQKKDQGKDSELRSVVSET
# HOXD13 [10] = target: HOXD13 (Homo sapiens, UniProt P35453 263-343, T313R)
# HOXD13 (Homo sapiens, UniProt P35453 263-343, T313R), sequence (P35453 263-343 T313R): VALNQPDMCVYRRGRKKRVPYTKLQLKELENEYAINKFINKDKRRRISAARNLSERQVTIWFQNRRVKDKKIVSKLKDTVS
# HOXD13 [11] = target: HOXD13 (Homo sapiens, UniProt P35453 263-343)
# HOXD13 (Homo sapiens, UniProt P35453 263-343), sequence (P35453 263-343): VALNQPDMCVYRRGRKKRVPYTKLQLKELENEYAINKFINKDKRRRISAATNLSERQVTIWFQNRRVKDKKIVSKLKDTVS
# HOXD13 [12] = target: HOXD13 (Homo sapiens, UniProt P35453 263-343, T313A)
# HOXD13 (Homo sapiens, UniProt P35453 263-343, T313A), sequence (P35453 263-343 T313A): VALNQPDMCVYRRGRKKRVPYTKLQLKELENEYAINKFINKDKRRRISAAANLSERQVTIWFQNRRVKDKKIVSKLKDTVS
# HESX1 [13] = target: HESX1 (Homo sapiens, UniProt Q9UBX0 95-180)
# HESX1 (Homo sapiens, UniProt Q9UBX0 95-180), sequence (Q9UBX0 95-180): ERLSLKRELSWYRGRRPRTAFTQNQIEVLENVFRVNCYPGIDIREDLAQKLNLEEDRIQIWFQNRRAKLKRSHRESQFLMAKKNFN
# ALX3 [14] = target: ALX3 (Homo sapiens, UniProt O95076 139-225, N203Q)
# ALX3 (Homo sapiens, UniProt O95076 139-225, N203Q), sequence (O95076 139-225 N203Q): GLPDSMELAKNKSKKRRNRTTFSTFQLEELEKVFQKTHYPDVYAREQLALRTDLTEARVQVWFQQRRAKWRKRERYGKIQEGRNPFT
# ALX3 [15] = target: ALX3 (Homo sapiens, UniProt O95076 139-225)
# ALX3 (Homo sapiens, UniProt O95076 139-225), sequence (O95076 139-225): as the sequence (O95076 139-225 N203Q) above, with Q65N counted along it
# ALX3 [16] = target: ALX3 (Homo sapiens, UniProt O95076 139-225, L168Q)
# ALX3 (Homo sapiens, UniProt O95076 139-225, L168Q), sequence (O95076 139-225 L168Q): as the sequence (O95076 139-225 N203Q) above, with L30Q, Q65N counted along it
# ALX3 [17] = target: ALX3 (Homo sapiens, UniProt O95076 139-225, L168V)
# ALX3 (Homo sapiens, UniProt O95076 139-225, L168V), sequence (O95076 139-225 L168V): as the sequence (O95076 139-225 N203Q) above, with L30V, Q65N counted along it
# VAX1 [18] = target: VAX1 (Homo sapiens, UniProt Q5SQQ9 86-172, T142I)
# VAX1 (Homo sapiens, UniProt Q5SQQ9 86-172, T142I), sequence (Q5SQQ9 86-172 T142I): as the sequence (Q5SQQ9 86-172) above, with T57I counted along it
# ALX3 [19] = target: ALX3 (Homo sapiens, UniProt O95076 139-225, N203S)
# ALX3 (Homo sapiens, UniProt O95076 139-225, N203S), sequence (O95076 139-225 N203S): as the sequence (O95076 139-225 N203Q) above, with Q65S counted along it
# VAX1 [20] = target: VAX1 (Homo sapiens, UniProt Q5SQQ9 86-172, K157R)
# VAX1 (Homo sapiens, UniProt Q5SQQ9 86-172, K157R), sequence (Q5SQQ9 86-172 K157R): as the sequence (Q5SQQ9 86-172) above, with K72R counted along it
# HOXA2 [21] = target: HOXA2 (Homo sapiens, UniProt O43364 129-215, R185T)
# HOXA2 (Homo sapiens, UniProt O43364 129-215, R185T), sequence (O43364 129-215 R185T): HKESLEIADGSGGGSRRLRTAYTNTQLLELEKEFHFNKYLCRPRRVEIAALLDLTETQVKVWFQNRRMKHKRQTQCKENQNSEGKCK
# ALX1 [22] = target: ALX1 (Homo sapiens, UniProt Q15699 118-204, L144V)
# ALX1 (Homo sapiens, UniProt Q15699 118-204, L144V), sequence (Q15699 118-204 L144V): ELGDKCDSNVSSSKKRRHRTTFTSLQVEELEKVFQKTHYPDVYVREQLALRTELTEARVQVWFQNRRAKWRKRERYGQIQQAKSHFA
# PITX2 = PITX2 (Homo sapiens, UniProt Q99697 72-157)
# HOXA2 [23] = target: HOXA2 (Homo sapiens, UniProt O43364 129-215, R185K)
# HOXA2 (Homo sapiens, UniProt O43364 129-215, R185K), sequence (O43364 129-215 R185K): as the sequence (O43364 129-215 R185T) above, with T57K counted along it
# ALX1 [24] = target: ALX1 (Homo sapiens, UniProt Q15699 118-204, L144R)
# ALX1 (Homo sapiens, UniProt Q15699 118-204, L144R), sequence (Q15699 118-204 L144R): as the sequence (Q15699 118-204 L144V) above, with V27R counted along it
# HOXA2 [25] = target: HOXA2 (Homo sapiens, UniProt O43364 129-215, Y150S)
# HOXA2 (Homo sapiens, UniProt O43364 129-215, Y150S), sequence (O43364 129-215 Y150S): as the sequence (O43364 129-215 R185T) above, with Y22S, T57R counted along it
# ALX1 [26] = target: ALX1 (Homo sapiens, UniProt Q15699 118-204)
# ALX1 (Homo sapiens, UniProt Q15699 118-204), sequence (Q15699 118-204): as the sequence (Q15699 118-204 L144V) above, with V27L counted along it
# HOXA2 [27] = target: HOXA2 (Homo sapiens, UniProt O43364 129-215)
# HOXA2 (Homo sapiens, UniProt O43364 129-215), sequence (O43364 129-215): as the sequence (O43364 129-215 R185T) above, with T57R counted along it
# HOXB6 = HOXB6 (Homo sapiens, UniProt P17509 132-218, K202E)
# HOXB6, sequence (P17509 132-218 K202E): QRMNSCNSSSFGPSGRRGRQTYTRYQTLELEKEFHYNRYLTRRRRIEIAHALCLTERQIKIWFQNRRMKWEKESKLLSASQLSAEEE
# HESX1 [28] = target: HESX1 (Homo sapiens, UniProt Q9UBX0 95-180, F115L)
# HESX1 (Homo sapiens, UniProt Q9UBX0 95-180, F115L), sequence (Q9UBX0 95-180 F115L): as the sequence (Q9UBX0 95-180) above, with F21L counted along it
# PRRX1 (Homo sapiens, UniProt P54821 80-166), sequence (P54821 80-166): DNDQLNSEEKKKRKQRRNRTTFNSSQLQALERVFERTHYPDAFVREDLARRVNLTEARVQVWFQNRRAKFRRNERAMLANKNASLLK
# PRRX1 (Homo sapiens, UniProt P54821 80-166, F113S), sequence (P54821 80-166 F113S): as the sequence (P54821 80-166) above, with F34S counted along it
# PROP1 (Homo sapiens, UniProt O75360 56-141, F88S), sequence (O75360 56-141 F88S): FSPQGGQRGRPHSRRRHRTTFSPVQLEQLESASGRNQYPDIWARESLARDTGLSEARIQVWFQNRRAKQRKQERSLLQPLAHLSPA
# PROP1 (Homo sapiens, UniProt O75360 56-141), sequence (O75360 56-141): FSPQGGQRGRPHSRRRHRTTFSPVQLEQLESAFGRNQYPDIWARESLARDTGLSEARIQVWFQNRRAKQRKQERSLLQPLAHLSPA
# PROP1 (Homo sapiens, UniProt O75360 56-141, R99H), sequence (O75360 56-141 R99H): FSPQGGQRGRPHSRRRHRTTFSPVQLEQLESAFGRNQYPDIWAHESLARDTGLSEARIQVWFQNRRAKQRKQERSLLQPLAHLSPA
sequence,measurement,setting,value
CTTAATCA,binding signal,PRRX1 [1],"10.9 upbm affinity estimate (log intensity, higher = more binding, comparable within an allelic series)"
same,binding signal,PROP1 [2],"10.5 upbm affinity estimate (log intensity, higher = more binding, comparable within an allelic series)"
same,binding signal,PROP1 [3],"9.83 upbm affinity estimate (log intensity, higher = more binding, comparable within an allelic series)"
same,binding signal,PROP1 [4],"7.41 upbm affinity estimate (log intensity, higher = more binding, comparable within an allelic series)"
same,binding signal,PRRX1 [5],"13 upbm affinity estimate (log intensity, higher = more binding, comparable within an allelic series)"
ACCCCGGG,binding signal,PRRX1 [1],"9.35 upbm affinity estimate (log intensity, higher = more binding, comparable within an allelic series)"
same,binding signal,MSX2 [6],"9.55 upbm affinity estimate (log intensity, higher = more binding, comparable within an allelic series)"
same,binding signal,MSX2 [7],"9.62 upbm affinity estimate (log intensity, higher = more binding, comparable within an allelic series)"
same,binding signal,MSX2 [8],"9.67 upbm affinity estimate (log intensity, higher = more binding, comparable within an allelic series)"
same,binding signal,PRRX1 [5],"9.33 upbm affinity estimate (log intensity, higher = more binding, comparable within an allelic series)"
AGTGGTAA,binding signal,PRRX1 [1],"10 upbm affinity estimate (log intensity, higher = more binding, comparable within an allelic series)"
same,binding signal,VAX1 [9],"9.41 upbm affinity estimate (log intensity, higher = more binding, comparable within an allelic series)"
same,binding signal,PRRX1 [5],"11.2 upbm affinity estimate (log intensity, higher = more binding, comparable within an allelic series)"
CATAAATC,binding signal,PRRX1 [1],"10.2 upbm affinity estimate (log intensity, higher = more binding, comparable within an allelic series)"
same,binding signal,HOXD13 [10],"10.7 upbm affinity estimate (log intensity, higher = more binding, comparable within an allelic series)"
same,binding signal,HOXD13 [11],"11.8 upbm affinity estimate (log intensity, higher = more binding, comparable within an allelic series)"
same,binding signal,HOXD13 [12],"11.5 upbm affinity estimate (log intensity, higher = more binding, comparable within an allelic series)"
same,binding signal,PRRX1 [5],"11.5 upbm affinity estimate (log intensity, higher = more binding, comparable within an allelic series)"
CGTAAGTA,binding signal,PRRX1 [1],"10 upbm affinity estimate (log intensity, higher = more binding, comparable within an allelic series)"
same,binding signal,HESX1 [13],"7.17 upbm affinity estimate (log intensity, higher = more binding, comparable within an allelic series)"
same,binding signal,PRRX1 [5],"11 upbm affinity estimate (log intensity, higher = more binding, comparable within an allelic series)"
AGCCGGGC,binding signal,PRRX1 [1],"8.99 upbm affinity estimate (log intensity, higher = more binding, comparable within an allelic series)"
same,binding signal,ALX3 [14],"7.69 upbm affinity estimate (log intensity, higher = more binding, comparable within an allelic series)"
same,binding signal,ALX3 [15],"7.71 upbm affinity estimate (log intensity, higher = more binding, comparable within an allelic series)"
same,binding signal,VAX1 [9],"7 upbm affinity estimate (log intensity, higher = more binding, comparable within an allelic series)"
same,binding signal,ALX3 [16],"7.68 upbm affinity estimate (log intensity, higher = more binding, comparable within an allelic series)"
same,binding signal,ALX3 [17],"7.64 upbm affinity estimate (log intensity, higher = more binding, comparable within an allelic series)"
same,binding signal,VAX1 [18],"7.24 upbm affinity estimate (log intensity, higher = more binding, comparable within an allelic series)"
same,binding signal,ALX3 [19],"7.72 upbm affinity estimate (log intensity, higher = more binding, comparable within an allelic series)"
same,binding signal,PRRX1 [5],"9.33 upbm affinity estimate (log intensity, higher = more binding, comparable within an allelic series)"
same,binding signal,VAX1 [20],"6.91 upbm affinity estimate (log intensity, higher = more binding, comparable within an allelic series)"
CCGGCCAG,binding signal,PRRX1 [1],"8.97 upbm affinity estimate (log intensity, higher = more binding, comparable within an allelic series)"
same,binding signal,HOXA2 [21],"7.26 upbm affinity estimate (log intensity, higher = more binding, comparable within an allelic series)"
same,binding signal,ALX1 [22],"6.59 upbm affinity estimate (log intensity, higher = more binding, comparable within an allelic series)"
same,binding signal,ALX3 [14],"7.68 upbm affinity estimate (log intensity, higher = more binding, comparable within an allelic series)"
same,binding signal,PITX2,"7.87 upbm affinity estimate (log intensity, higher = more binding, comparable within an allelic series)"
same,binding signal,HOXA2 [23],"9.96 upbm affinity estimate (log intensity, higher = more binding, comparable within an allelic series)"
same,binding signal,ALX1 [24],"6.61 upbm affinity estimate (log intensity, higher = more binding, comparable within an allelic series)"
same,binding signal,ALX3 [15],"7.75 upbm affinity estimate (log intensity, higher = more binding, comparable within an allelic series)"
same,binding signal,VAX1 [9],"6.85 upbm affinity estimate (log intensity, higher = more binding, comparable within an allelic series)"
same,binding signal,ALX3 [16],"7.66 upbm affinity estimate (log intensity, higher = more binding, comparable within an allelic series)"
same,binding signal,ALX3 [17],"7.61 upbm affinity estimate (log intensity, higher = more binding, comparable within an allelic series)"
same,binding signal,VAX1 [18],"6.97 upbm affinity estimate (log intensity, higher = more binding, comparable within an allelic series)"
same,binding signal,HOXA2 [25],"10.3 upbm affinity estimate (log intensity, higher = more binding, comparable within an allelic series)"
same,binding signal,ALX1 [26],"6.55 upbm affinity estimate (log intensity, higher = more binding, comparable within an allelic series)"
same,binding signal,ALX3 [19],"7.66 upbm affinity estimate (log intensity, higher = more binding, comparable within an allelic series)"
same,binding signal,PRRX1 [5],"9.42 upbm affinity estimate (log intensity, higher = more binding, comparable within an allelic series)"
same,binding signal,HOXA2 [27],"7.18 upbm affinity estimate (log intensity, higher = more binding, comparable within an allelic series)"
same,binding signal,VAX1 [20],"6.86 upbm affinity estimate (log intensity, higher = more binding, comparable within an allelic series)"
GAGCGGCC,binding signal,PRRX1 [1],"9.25 upbm affinity estimate (log intensity, higher = more binding, comparable within an allelic series)"
same,binding signal,PROP1 [2],"6.83 upbm affinity estimate (log intensity, higher = more binding, comparable within an allelic series)"
same,binding signal,PROP1 [3],"6.8 upbm affinity estimate (log intensity, higher = more binding, comparable within an allelic series)"
same,binding signal,PROP1 [4],"6.52 upbm affinity estimate (log intensity, higher = more binding, comparable within an allelic series)"
same,binding signal,PRRX1 [5],"9.59 upbm affinity estimate (log intensity, higher = more binding, comparable within an allelic series)"
CCGTGTCC,binding signal,PRRX1 [1],"9.3 upbm affinity estimate (log intensity, higher = more binding, comparable within an allelic series)"
same,binding signal,VAX1 [9],"6.98 upbm affinity estimate (log intensity, higher = more binding, comparable within an allelic series)"
same,binding signal,VAX1 [18],"7.18 upbm affinity estimate (log intensity, higher = more binding, comparable within an allelic series)"
same,binding signal,PRRX1 [5],"9.13 upbm affinity estimate (log intensity, higher = more binding, comparable within an allelic series)"
same,binding signal,VAX1 [20],"6.99 upbm affinity estimate (log intensity, higher = more binding, comparable within an allelic series)"
CCAGGGAG,binding signal,PRRX1 [1],"9.19 upbm affinity estimate (log intensity, higher = more binding, comparable within an allelic series)"
same,binding signal,PRRX1 [5],"8.8 upbm affinity estimate (log intensity, higher = more binding, comparable within an allelic series)"
CGGAACCG,binding signal,PRRX1 [1],"9.35 upbm affinity estimate (log intensity, higher = more binding, comparable within an allelic series)"
same,binding signal,PITX2,"7.68 upbm affinity estimate (log intensity, higher = more binding, comparable within an allelic series)"
same,binding signal,PRRX1 [5],"9.26 upbm affinity estimate (log intensity, higher = more binding, comparable within an allelic series)"
AAATAATT,binding signal,PRRX1 [1],"11.1 upbm affinity estimate (log intensity, higher = more binding, comparable within an allelic series)"
same,binding signal,HOXB6,"9.97 upbm affinity estimate (log intensity, higher = more binding, comparable within an allelic series)"
same,binding signal,HESX1 [28],"7.74 upbm affinity estimate (log intensity, higher = more binding, comparable within an allelic series)"
GAGGCTGC,binding signal,PRRX1 [1],"9.31 upbm affinity estimate (log intensity, higher = more binding, comparable within an allelic series)"
same,binding signal,PRRX1 [5],"9.36 upbm affinity estimate (log intensity, higher = more binding, comparable within an allelic series)"
CGCGGGAC,binding signal,PRRX1 [1],"9.43 upbm affinity estimate (log intensity, higher = more binding, comparable within an allelic series)"
same,binding signal,PRRX1 [5],"9.4 upbm affinity estimate (log intensity, higher = more binding, comparable within an allelic series)"

# Source: article PMC11006913
